Results reported in PubChem BioAssay (NCI).
About 83,000 compounds went through this panel and 20% of them were active in at least one assay; those are over-represented in the sample as a whole.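 Cells were grown in 96-well plates and exposed to the test compound at a single concentration for 48 hours; results are reported as percent growth, with values below 10 considered active.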 Active and inactive are the calls of the source.

Assays:
Test in all cases: NCI-60 one-dose screen, 48 h (100 = growth as untreated, 0 = no growth, -100 = all killed)
Conditions in all cases: 10 µM unless noted
NCI-H23 lung = system: NCI-H23 lung
NCI-H226 lung = system: NCI-H226 lung
NCI-H322M lung = system: NCI-H322M lung
HOP-62 NSCLC = system: HOP-62 NSCLC
NCI-H460 lung = system: NCI-H460 lung
HOP-92 NSCLC = system: HOP-92 NSCLC
NCI-H522 lung = system: NCI-H522 lung
A549/ATCC NSCLC = system: A549/ATCC NSCLC
786-0 renal = system: 786-0 renal
COLO 205 colon = system: COLO 205 colon
DU-145 prostate = system: DU-145 prostate
K-562 leukemia = system: K-562 leukemia
MALME-3M melanoma = system: MALME-3M melanoma
MDA-MB-231 breast = system: MDA-MB-231 breast
RXF 393 renal = system: RXF 393 renal
SF-268 CNS = system: SF-268 CNS
SF-295 CNS = system: SF-295 CNS
SF-539 CNS = system: SF-539 CNS
UACC-257 melanoma = system: UACC-257 melanoma
M14 melanoma = system: M14 melanoma

Measured: growth

COCCn1cc(-c2nc(-c3cc4cccnc4n3C)cs2)c2ccccc21
active: NCI-H522 lung -6.38%
inactive: NCI-H23 lung 39.4% | NCI-H226 lung 60.9% | NCI-H322M lung 41.6% | HOP-62 NSCLC 52.5% | NCI-H460 lung 19.9% | HOP-92 NSCLC 44.1% | A549/ATCC NSCLC 28.9% | 786-0 renal 56.7% | COLO 205 colon 11.9% | DU-145 prostate 66.8% | K-562 leukemia 20% | MALME-3M melanoma 70.7% | MDA-MB-231 breast 37.1% | RXF 393 renal 70.7% | SF-268 CNS 58.9% | SF-295 CNS 36.5% | SF-539 CNS 60.6% | UACC-257 melanoma 49% | M14 melanoma 24.3%

CN(C)CCn1c(=O)c2ccccc2n2nc3ccccc3c12
inactive: NCI-H23 lung 87.3% | NCI-H226 lung 84.8% | NCI-H322M lung 85% | HOP-62 NSCLC 90.9% | NCI-H460 lung 70.4% | HOP-92 NSCLC 99.6% | NCI-H522 lung 97.4% | A549/ATCC NSCLC 61.2% | 786-0 renal 93.9% | COLO 205 colon 57.2% | DU-145 prostate 101% | K-562 leukemia 86.5% | MALME-3M melanoma 92.4% | MDA-MB-231 breast 90.8% | RXF 393 renal 74.3% | SF-268 CNS 98.6% | SF-295 CNS 75% | SF-539 CNS 87.9% | UACC-257 melanoma 105% | M14 melanoma 92.1%

CN1CCN(Cc2ccc(NC(=O)c3cncc(C#Cc4cnc(N)cc4C#N)c3)cc2C(F)(F)F)CC1
active: NCI-H226 lung 7.61% | NCI-H460 lung 7.15% | HOP-92 NSCLC -5.52% | NCI-H522 lung 9.51% | COLO 205 colon -31.2% | MALME-3M melanoma -4.04% | MDA-MB-231 breast 6.83% | SF-539 CNS -12% | UACC-257 melanoma 3.84% | M14 melanoma -23.1%
inactive: NCI-H23 lung 15.3% | NCI-H322M lung 17% | HOP-62 NSCLC 12.1% | A549/ATCC NSCLC 19.2% | 786-0 renal 24.9% | DU-145 prostate 21.1% | K-562 leukemia 15.9% | RXF 393 renal 13.4% | SF-268 CNS 23.5% | SF-295 CNS 24.5%

O=C(/C=C/C12c3ccccc3C(c3ccccc31)C1C(=O)NC(=O)C12)c1ccc(I)cc1 (stereo not given)
inactive: NCI-H23 lung 59.3% | NCI-H226 lung 88.8% | NCI-H322M lung 65.1% | HOP-62 NSCLC 69.3% | NCI-H460 lung 44.8% | HOP-92 NSCLC 63.7% | NCI-H522 lung 55% | A549/ATCC NSCLC 71.9% | 786-0 renal 64.6% | COLO 205 colon 78.8% | DU-145 prostate 43.2% | K-562 leukemia 24.8% | MALME-3M melanoma 86.1% | MDA-MB-231 breast 64% | RXF 393 renal 46% | SF-268 CNS 49.8% | SF-295 CNS 78.5% | SF-539 CNS 83.3% | UACC-257 melanoma 60.5% | M14 melanoma 74%

COC(=O)c1c2c(c[n+]([O-])c1C)C(=O)C=C(NCc1ccccc1)C2=O
active: NCI-H23 lung -39.1% | NCI-H226 lung -90.8% | NCI-H322M lung -100% | HOP-62 NSCLC -95.3% | NCI-H460 lung -79.8% | HOP-92 NSCLC -74.5% | NCI-H522 lung -57.9% | A549/ATCC NSCLC -64.2% | 786-0 renal -69% | COLO 205 colon -73.7% | DU-145 prostate -94.7% | K-562 leukemia -29% | MALME-3M melanoma -100% | MDA-MB-231 breast -17.7% | RXF 393 renal -94.1% | SF-268 CNS -51.6% | SF-295 CNS -93.7% | SF-539 CNS -99% | UACC-257 melanoma -92.2% | M14 melanoma -92.2%

CN1C(=O)N2CN3CCCN(C3)CN3C(=S)NC1C23 (stereo not given)
inactive: NCI-H23 lung 103% | NCI-H226 lung 99.6% | NCI-H322M lung 105% | HOP-62 NSCLC 104% | NCI-H460 lung 105% | HOP-92 NSCLC 98.7% | NCI-H522 lung 95% | A549/ATCC NSCLC 87% | 786-0 renal 102% | COLO 205 colon 117% | DU-145 prostate 103% | K-562 leukemia 97.1% | MALME-3M melanoma 112% | MDA-MB-231 breast 104% | RXF 393 renal 109% | SF-268 CNS 99.8% | SF-295 CNS 105% | SF-539 CNS 103% | UACC-257 melanoma 87.6% | M14 melanoma 107%

O=C(NCCN1CCOCC1)OCc1ccc2c(Cl)cc(Cl)c(O)c2n1
inactive: NCI-H23 lung 72.8% | NCI-H226 lung 94.6% | NCI-H322M lung 66.9% | HOP-62 NSCLC 47.8% | NCI-H460 lung 63.7% | HOP-92 NSCLC 77.3% | NCI-H522 lung 81% | A549/ATCC NSCLC 56.8% | 786-0 renal 81.9% | COLO 205 colon 109% | DU-145 prostate 57.7% | K-562 leukemia 31.7% | MALME-3M melanoma 73.4% | MDA-MB-231 breast 93.8% | RXF 393 renal 77.3% | SF-268 CNS 57.3% | SF-295 CNS 49.2% | SF-539 CNS 77.9% | UACC-257 melanoma 89.1% | M14 melanoma 54.6%

CC[C@@H](C(=O)[C@@H](C)[C@@H](O)[C@H](C)[C@@H]1O[C@@H]([C@@H](CC)C(=O)ONC(=O)c2ccccc2O)CC[C@@H]1C)C1O[C@]2(C=CC(=O)[C@]3(CC[C@@](C)([C@H]4CC[C@](O)(CC)[C@H](C)O4)O3)O2)[C@H](C)C[C@@H]1C (stereo not given in full)
active: MALME-3M melanoma 4.34%
inactive: NCI-H23 lung 23.1% | NCI-H226 lung 52.7% | NCI-H322M lung 70% | HOP-62 NSCLC 58.3% | NCI-H460 lung 33.5% | HOP-92 NSCLC 37.3% | NCI-H522 lung 23.9% | A549/ATCC NSCLC 23.8% | 786-0 renal 61.7% | COLO 205 colon 11.6% | DU-145 prostate 40.3% | K-562 leukemia 28.6% | MDA-MB-231 breast 50.9% | RXF 393 renal 35.2% | SF-268 CNS 54.2% | SF-295 CNS 44.7% | SF-539 CNS 27.5% | UACC-257 melanoma 38.3% | M14 melanoma 63.6%

Cc1ccc2c(c1)nc(C)n2-c1ncnc2c1CC(C)c1cc(O)ccc1N2C (stereo not given)
inactive: NCI-H23 lung 65.7% | NCI-H226 lung 74.1% | NCI-H322M lung 64% | HOP-62 NSCLC 37.8% | NCI-H460 lung 19.7% | HOP-92 NSCLC 24.7% | NCI-H522 lung 23.6% | A549/ATCC NSCLC 31% | 786-0 renal 33.4% | COLO 205 colon 98.5% | DU-145 prostate 42.1% | K-562 leukemia 14.8% | MALME-3M melanoma 48.9% | MDA-MB-231 breast 50.8% | RXF 393 renal 10.7% | SF-268 CNS 44.1% | SF-295 CNS 11.1% | SF-539 CNS 28.7% | UACC-257 melanoma 17.9% | M14 melanoma 15%

COc1ccc(C2CC(c3ccccc3)=NN2C(=O)c2cc(OC)c(OC)c(OC)c2)cc1O (stereo not given)
inactive: NCI-H23 lung 35.6% | NCI-H226 lung 27.4% | NCI-H322M lung 57.5% | HOP-62 NSCLC 49.4% | HOP-92 NSCLC 28% | A549/ATCC NSCLC 29.5% | 786-0 renal 20.4% | COLO 205 colon 71% | DU-145 prostate 25.8% | K-562 leukemia 14.1% | MALME-3M melanoma 81.8% | SF-268 CNS 49.9% | UACC-257 melanoma 66.2% | M14 melanoma 13.4%
active: NCI-H460 lung 6.52% | NCI-H522 lung -3.83% | MDA-MB-231 breast 8.45% | RXF 393 renal -9.96% | SF-295 CNS 5.83% | SF-539 CNS -15.7%

CCOC(=O)C/C(=N\Nc1cc(=O)[nH]c2ccc(C)cc12)C(=O)OCC
inactive: NCI-H23 lung 103% | NCI-H226 lung 93.3% | NCI-H322M lung 98% | HOP-62 NSCLC 107% | NCI-H460 lung 104% | HOP-92 NSCLC 79.8% | NCI-H522 lung 99.4% | A549/ATCC NSCLC 107% | 786-0 renal 109% | COLO 205 colon 124% | DU-145 prostate 108% | K-562 leukemia 89.4% | MALME-3M melanoma 98% | MDA-MB-231 breast 96.3% | RXF 393 renal 108% | SF-268 CNS 99.5% | SF-295 CNS 105% | SF-539 CNS 103% | UACC-257 melanoma 105% | M14 melanoma 106%

C=C(c1ccc(C(=O)O)c(F)c1)c1cc2c(cc1C)C(C)(C)CCC2(C)C
inactive: NCI-H23 lung 80% | NCI-H226 lung 82.6% | NCI-H322M lung 101% | HOP-62 NSCLC 76.4% | NCI-H460 lung 81.5% | HOP-92 NSCLC 58.4% | NCI-H522 lung 78.1% | A549/ATCC NSCLC 52% | 786-0 renal 96.6% | COLO 205 colon 123% | DU-145 prostate 108% | K-562 leukemia 71.9% | MALME-3M melanoma 63.6% | MDA-MB-231 breast 85.7% | RXF 393 renal 90.9% | SF-268 CNS 77.9% | SF-295 CNS 72.8% | SF-539 CNS 81.1% | UACC-257 melanoma 95.8% | M14 melanoma 89.4%

C=C1SC(=Nc2ccccc2Cl)N(C(=O)c2sc3ccccc3c2Cl)C1(C)C
inactive: NCI-H23 lung 36.7% | NCI-H226 lung 77.1% | NCI-H322M lung 65.9% | HOP-62 NSCLC 54.8% | NCI-H460 lung 15.1% | HOP-92 NSCLC 53.6% | NCI-H522 lung 91.6% | A549/ATCC NSCLC 43.7% | 786-0 renal 77.8% | DU-145 prostate 94% | K-562 leukemia 20.3% | MALME-3M melanoma 79.6% | MDA-MB-231 breast 50.5% | RXF 393 renal 93.8% | SF-268 CNS 85.2% | SF-295 CNS 27% | SF-539 CNS 54.3% | UACC-257 melanoma 98.4% | M14 melanoma 86.6%
active: COLO 205 colon -43.8%

COc1ccc2cc(-c3nc4ccc(C)cn4c3NCc3ccco3)c(=O)[nH]c2c1
inactive: NCI-H23 lung 70.2% | NCI-H226 lung 76.4% | NCI-H322M lung 74.1% | HOP-62 NSCLC 90.7% | NCI-H460 lung 88.9% | HOP-92 NSCLC 20.6% | NCI-H522 lung 87.3% | A549/ATCC NSCLC 85.2% | 786-0 renal 67.9% | COLO 205 colon 76% | DU-145 prostate 71.7% | K-562 leukemia 74.3% | MALME-3M melanoma 75.4% | MDA-MB-231 breast 49.6% | RXF 393 renal 73.4% | SF-268 CNS 71.6% | SF-295 CNS 74.8% | SF-539 CNS 65.5% | UACC-257 melanoma 103% | M14 melanoma 86.8%
